DT40 TDP1 CPT = DT40-hTDP1 cell growth loss with CPT | chicken DT40 Tdp1-/-;hTDP1 cells + 20 nM CPT, ATP luminescence, 48 h | Potency, µM (series often up to 46.2 µM), most hits filed as inhibitors | 12% of 420,000 active; further: nearly all actives have a fitted effect of over 55% in size
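Chicken DT40 Tdp1-/- cells stably complemented with human TDP1 were seeded at 400 cells/well in medium containing 20 nM camptothecin, exposed to pin-transferred compounds, and grown at 37 °C for at least 48 hr. Viability was read as ATP luminescence.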
IL-1B inflam inh = inhibitors of inflammasome signaling (IL-1 beta secretion); THP-1 LPS/ATP IL-1B secretion, AlphaLISA, 16 h; stronger effect = lower value; activity change, % at 57.5 µM; 4.7% of 360,000 active; in the data active means activity change below about -50%; inconclusive means mostly about -30% to -49%
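Secreted IL-1B measured by AlphaLISA bead assay after 16 h compound exposure of THP-1 cells; compounds (final up to 57.5 uM) added 1 h before LPS (250 ng/mL) and ATP (1.25 mM) stimulation; lower signal means less secretion.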
D3 ag = agonists of human D3 dopamine receptor; P35462; D3R DiscoveRx beta-arrestin cells, luminescence, 90 min; max activation, %; 0.58% of 410,000 active; AID 652048; in the data active means max activation above about 30%
Target sequence (P35462 whole entry, looked up): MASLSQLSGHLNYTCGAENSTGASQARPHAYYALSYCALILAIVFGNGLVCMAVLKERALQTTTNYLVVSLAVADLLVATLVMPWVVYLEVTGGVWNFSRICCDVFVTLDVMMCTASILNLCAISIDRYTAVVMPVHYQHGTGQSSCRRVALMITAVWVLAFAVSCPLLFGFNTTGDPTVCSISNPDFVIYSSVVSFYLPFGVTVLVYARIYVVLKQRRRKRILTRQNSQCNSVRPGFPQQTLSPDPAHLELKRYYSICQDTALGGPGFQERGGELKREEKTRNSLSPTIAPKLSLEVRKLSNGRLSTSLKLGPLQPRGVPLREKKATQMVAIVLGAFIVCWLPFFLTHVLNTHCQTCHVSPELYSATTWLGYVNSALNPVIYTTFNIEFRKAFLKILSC
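Agonist mode: compounds and dopamine controls were applied to plated cells for 90 min at 37 degrees C after an overnight attachment at 1500 cells/well. Luminescent read-out followed 30 - 60 minutes at room temperature with DiscoveRx detection reagent.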
ClpP mod = qHTS Assay for Activators of ClpP; ATP-dependent Clp protease proteolytic subunit (Bacillus subtilis (strain 168)), P80244; purified B. subtilis ClpP, FRET peptide cleavage, 20 min; Potency, µM (doses to about 57.5 µM); 1.9% of 340,000 active; AID 651965, 2013; active means well fitted falling curve with a large enough effect; inconclusive means small, poorly fitted or top-dose-only effect; inactive means no such curve, though single readings can be large or run the other way; further: the source files actives as falling curves though it sought activators and does not explain the sign; nearly all actives have a fitted effect of over 65% in size
Target sequence (P80244 whole entry, looked up): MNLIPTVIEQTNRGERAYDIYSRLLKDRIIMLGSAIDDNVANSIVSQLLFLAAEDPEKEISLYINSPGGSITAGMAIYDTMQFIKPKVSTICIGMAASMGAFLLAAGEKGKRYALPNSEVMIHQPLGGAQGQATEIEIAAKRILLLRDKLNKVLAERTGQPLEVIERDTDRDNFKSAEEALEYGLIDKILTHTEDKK
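FRET quenching reversal measured ClpP activation: 10 microg/mL B. subtilis ClpP at pH 8 with the FRET-FV decapeptide, read at 430 nm after 320 nm excitation. The 20-min minus 0-min signal was scaled between DMSO/no-enzyme wells and ADEP (5.8 microM final).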
DT40 TDP1 no CPT = qHTS for Inhibitors of human tyrosyl-DNA phosphodiesterase 1 (TDP1): qHTS in cells in absence of CPT. DT40 Tdp1-/- hTDP1 cells, no CPT, ATP luminescence, 48 h. 15% of 420,000 active. Potency, µM (doses to about 46.2 µM), hits mostly inhibitors; further: nearly all actives have a fitted effect of over 55% in size
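Growth kinetics read by CellTiter-Glo luminescence after ≥48 hr at 37 °C. Cells: DT40 Tdp1-/- stably carrying human TDP1, 400 per well, compound exposure in the absence of CPT (DMSO vehicle).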
DRD3 antagonist = antagonists of human D3 dopamine receptor. P35462. D3R cells, DiscoveRx beta-arrestin luminescence, antagonist mode; stronger effect = lower value. max response, negative = inhibition, %. 2.5% of 360,000 active. AID 652054; in the data active means max response below about -50%; inconclusive means no clear call, values can overlap the other calls
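Cells expressing the human receptor were seeded at 1500 cells/well, incubated overnight at 37 degrees C in 5% CO2, then exposed to library compounds with dopamine controls for 90 minutes at 37 degrees C before luminescent detection.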
A number is an active result. The list is not random: actives were taken first. Their share in the collection is about 21%. Unless noted, the call rests on the fitted dose curve; in most records, active means well fitted inhibition curve with a large enough effect; inconclusive means small, poorly fitted or top-dose-only effect; inactive means flat fitted curve, though single readings scatter.

For CCOC(=O)c1ccn(CSc2c(F)c(F)cc(F)c2F)n1 the results were DT40 TDP1 CPT inactive, IL-1B inflam inh inactive, D3 ag inactive, ClpP mod inactive, DT40 TDP1 no CPT inactive and DRD3 antagonist inactive.
`CCOc1ccccc1OCCC(=O)N1CCN(S(=O)(=O)c2ccccc2[N+](=O)[O-])CC1` gave DT40 TDP1 CPT inconclusive, IL-1B inflam inh inconclusive, D3 ag inactive, ClpP mod inactive, DT40 TDP1 no CPT inconclusive and DRD3 antagonist inactive.
Screening CCc1cc2c(cc3c(=O)n(CC(=O)N4CCN(C)CC4)ncn32)s1 returned DT40 TDP1 CPT inconclusive, IL-1B inflam inh inactive, D3 ag inactive, ClpP mod inactive, DT40 TDP1 no CPT inconclusive and DRD3 antagonist inactive.
For CCOC(=O)C(C)N1C(=O)S/C(=C/c2cc(C)n(-c3ccccn3)c2C)C1=O (stereo not drawn) the results were DT40 TDP1 CPT inconclusive, IL-1B inflam inh inactive, D3 ag inactive, ClpP mod inactive, DT40 TDP1 no CPT 16.4µM and DRD3 antagonist inactive.
`CCOc1ccc(-c2nnc(-c3cccs3)o2)cc1OCC` gave DT40 TDP1 CPT inconclusive, IL-1B inflam inh inactive, D3 ag inactive, ClpP mod inactive, DT40 TDP1 no CPT inconclusive and DRD3 antagonist inactive.
CCOc1ccc(-c2nc(CSCC(=O)NC3CCN(Cc4ccccc4)CC3)c(C)o2)cc1 was read as DT40 TDP1 CPT 23.1µM, IL-1B inflam inh inactive, D3 ag inactive, ClpP mod inactive, DT40 TDP1 no CPT inconclusive and DRD3 antagonist -116.9.
For CN1/C(=C/C=C/c2n(C)c3cc([N+](=O)[O-])c([N+](=O)[O-])cc3[n+]2C)C(C)(C)c2ccccc21 the results were DT40 TDP1 CPT inconclusive, IL-1B inflam inh -52.2, D3 ag inactive, ClpP mod inactive, DT40 TDP1 no CPT 3.66µM and DRD3 antagonist -57.2.
Cc1cccc(CCNC(=O)C2CCN(S(=O)(=O)c3cccc4cccnc34)CC2)c1 was read as DT40 TDP1 CPT inactive, IL-1B inflam inh inactive, D3 ag inactive, ClpP mod inactive, DT40 TDP1 no CPT inconclusive and DRD3 antagonist inactive.
`NS(=O)(=O)c1ccc(CCNC(=O)Cn2c(-c3cccs3)cc3ccccc32)cc1` gave DT40 TDP1 CPT inactive, D3 ag inactive, ClpP mod 35µM and DT40 TDP1 no CPT inconclusive.
Screening Cc1ccc(Nc2c(-c3ccccc3O)nc3ncccn23)cc1 returned DT40 TDP1 CPT inconclusive, IL-1B inflam inh inactive, D3 ag inactive, ClpP mod inactive, DT40 TDP1 no CPT inactive and DRD3 antagonist inactive.
For O=C(NCc1ccccc1CN1CCOCC1)c1ccc(-n2cccn2)cc1 the results were DT40 TDP1 CPT inconclusive, IL-1B inflam inh inactive, D3 ag inactive, ClpP mod inactive, DT40 TDP1 no CPT inconclusive and DRD3 antagonist inactive.
NNC(=S)Nc1ccccc1Cl was read as DT40 TDP1 CPT inconclusive, IL-1B inflam inh inactive, D3 ag inactive, DT40 TDP1 no CPT 7.31µM and DRD3 antagonist inactive.
`CC1CCN(C(=O)c2ccc(NS(=O)(=O)c3ccc4[nH]c(=O)[nH]c4c3)cc2)CC1` gave DT40 TDP1 CPT inactive, IL-1B inflam inh inactive, D3 ag inactive, DT40 TDP1 no CPT inactive and DRD3 antagonist inactive.
`CCc1nn2c(-c3ccco3)ccnc2c1-c1ccc(F)cc1` gave DT40 TDP1 CPT inconclusive, D3 ag inactive, ClpP mod inactive and DT40 TDP1 no CPT inconclusive.
O=S(=O)(c1ccc(Br)cc1)N1CCC2(CC1)OCCO2 was read as DT40 TDP1 CPT inactive, IL-1B inflam inh inactive, D3 ag inactive, ClpP mod inactive, DT40 TDP1 no CPT inactive and DRD3 antagonist inactive.
For COc1cccc(C2(CC(=O)N3CCCOc4c(cccc4OC)C3)CC(=O)N(C)C2=O)c1 (stereo not drawn) the results were DT40 TDP1 CPT inactive and DT40 TDP1 no CPT inactive.
C=CCn1c(C)cc(C2=NNC(=NC(C)(C)C)SC2)c1C was read as DT40 TDP1 CPT inconclusive, IL-1B inflam inh -77, D3 ag inactive, ClpP mod inactive, DT40 TDP1 no CPT inconclusive and DRD3 antagonist inactive.
For CC(NC(=O)c1ccc(Nc2nc3ccccc3n3nnnc23)cc1)c1ccccc1 (stereo not drawn) the results were DT40 TDP1 CPT 13µM, D3 ag inactive, ClpP mod inconclusive and DT40 TDP1 no CPT 7.3µM.
`Cn1cccc1/C=C1\SC(=Nc2ccc(O)cc2)NC1=O` gave DT40 TDP1 CPT 0.041µM, IL-1B inflam inh inactive, D3 ag inactive, ClpP mod inactive, DT40 TDP1 no CPT 0.023µM and DRD3 antagonist inconclusive.
For CC(C)c1ccc(C(C(=O)NC2CCCCC2)N(C(=O)c2csnn2)C2CC2)cc1 (stereo not drawn) the results were DT40 TDP1 CPT inconclusive, IL-1B inflam inh inactive, D3 ag inactive, DT40 TDP1 no CPT inconclusive and DRD3 antagonist inactive.
For O=C(Cn1c2ncccc2c(=O)n1-c1ccccc1)Nc1ccc(Cl)cc1C(F)(F)F the results were DT40 TDP1 CPT inconclusive, D3 ag inactive, ClpP mod inactive and DT40 TDP1 no CPT inconclusive.
For COc1cc(Cl)c(C)cc1NC(=O)CCn1cnc2onc(-c3ccc(F)cc3)c2c1=O the results were DT40 TDP1 CPT 18.4µM, D3 ag inactive, ClpP mod inactive and DT40 TDP1 no CPT inconclusive.
Screening CCCCn1cnc2c(SCc3ccccc3)nc(N)nc21 returned DT40 TDP1 CPT inconclusive, IL-1B inflam inh -50, D3 ag inactive, DT40 TDP1 no CPT inconclusive and DRD3 antagonist inactive.
`COC(=O)[C@H]1C[C@H]1[C@@H](NC(=O)c1ccc[nH]1)c1ccccc1` gave DT40 TDP1 CPT inactive, IL-1B inflam inh inactive, D3 ag inactive, ClpP mod inactive, DT40 TDP1 no CPT inactive and DRD3 antagonist inactive.
NNC(=O)CN1C(c2ccc(Br)cc2)=Nc2ccc(Br)cc2C1c1ccccc1 (stereo not drawn) was read as DT40 TDP1 CPT inactive, IL-1B inflam inh inconclusive, D3 ag inactive, ClpP mod inactive, DT40 TDP1 no CPT inactive and DRD3 antagonist -55.
`CN(C)c1ccc(/C=C2\c3ccccc3C(=O)N2c2ccccc2)cn1` gave DT40 TDP1 CPT 9.2µM, IL-1B inflam inh inactive, D3 ag inactive, ClpP mod inactive, DT40 TDP1 no CPT inactive and DRD3 antagonist inactive.
`Cc1cccc(CCNC(=O)c2cc(S(=O)(=O)N3CCCCC3)c[nH]2)c1` gave DT40 TDP1 CPT 18µM, IL-1B inflam inh inactive, D3 ag inactive, ClpP mod inactive, DT40 TDP1 no CPT inconclusive and DRD3 antagonist inactive.
